Measurements published in PubChem BioAssay (NCI).
About 83,000 compounds went through this panel and 20% of them were active in at least one assay; those are over-represented in the sample as a whole.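 Single-concentration screen, 48 h exposure, 96-well plates. Endpoint: percent growth. Below 10 = active.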 The source made the active and inactive calls.

Columns and labels:
Assay in all cases: NCI-60 one-dose screen, 48 h (100 = growth as untreated, 0 = no growth, -100 = all killed)
Settings in all cases: 10 µM unless noted
SR leukemia = tested on: SR leukemia
RPMI-8226 leukemia = tested on: RPMI-8226 leukemia
OVCAR-8 ovarian = tested on: OVCAR-8 ovarian
OVCAR-5 ovarian = tested on: OVCAR-5 ovarian
OVCAR-4 ovarian = tested on: OVCAR-4 ovarian
SK-OV-3 ovarian = tested on: SK-OV-3 ovarian
IGROV1 ovarian = tested on: IGROV1 ovarian
OVCAR-3 ovarian = tested on: OVCAR-3 ovarian
HS 578T breast = tested on: HS 578T breast
NCI/ADR-RES ovarian = tested on: NCI/ADR-RES ovarian

Measured: growth

CCc1cnc2ccccc2c1/C=C/c1ccc(N(C)C)cc1
active: SR leukemia 4.96%
inactive: RPMI-8226 leukemia 67.3% | OVCAR-8 ovarian 59.5% | OVCAR-5 ovarian 75% | OVCAR-4 ovarian 79.3% | SK-OV-3 ovarian 38.5% | IGROV1 ovarian 42% | OVCAR-3 ovarian 16.9% | HS 578T breast 62.8% | NCI/ADR-RES ovarian 21.8%

O=C1/C(=C/c2ccccc2)CCC/C1=C\c1ccccc1
inactive: SR leukemia 67.4% | OVCAR-8 ovarian 91.7% | OVCAR-5 ovarian 120% | OVCAR-4 ovarian 94.1% | SK-OV-3 ovarian 99.6% | IGROV1 ovarian 80% | OVCAR-3 ovarian 65.1% | HS 578T breast 101% | NCI/ADR-RES ovarian 95.2%
active: RPMI-8226 leukemia -3.31%

CCCCCCCCCCCCNCCCc1ccccc1
active: SR leukemia -34.3% | RPMI-8226 leukemia 6.17%
inactive: OVCAR-8 ovarian 79.3% | OVCAR-5 ovarian 81.2% | OVCAR-4 ovarian 46.5% | SK-OV-3 ovarian 103% | IGROV1 ovarian 75.4% | OVCAR-3 ovarian 83% | HS 578T breast 88.6% | NCI/ADR-RES ovarian 75.1%

O=[N+]([O-])c1ccc(N2CCN(Cc3ccccc3)CC2)c2c1no[n+]2[O-]
active: SR leukemia -47.7% | RPMI-8226 leukemia -15.1% | OVCAR-8 ovarian 0.836% | OVCAR-4 ovarian -50.2% | IGROV1 ovarian -42% | OVCAR-3 ovarian -53.7%
inactive: OVCAR-5 ovarian 26.5% | SK-OV-3 ovarian 58.4% | HS 578T breast 30.5% | NCI/ADR-RES ovarian 24.5%

CN(C)c1ccc(C(C#N)(c2ccccc2)c2ccc(N(C)C)cc2)cc1
inactive: SR leukemia 15.9% | RPMI-8226 leukemia 14.9% | OVCAR-8 ovarian 23.4% | OVCAR-5 ovarian 106% | OVCAR-4 ovarian 83.5% | SK-OV-3 ovarian 92.5% | IGROV1 ovarian 83% | OVCAR-3 ovarian 72.3% | HS 578T breast 33.2% | NCI/ADR-RES ovarian 73.8%

CCN1CCCC(Nc2cc(C)nc(/N=C(/N)Nc3ccc(Cl)c(Cl)c3)n2)C1 (stereo not given)
active: SR leukemia -60.3% | RPMI-8226 leukemia -31.6% | OVCAR-8 ovarian -21.5% | OVCAR-4 ovarian -17.3% | SK-OV-3 ovarian 6.57% | OVCAR-3 ovarian -49% | HS 578T breast -37.8%
inactive: OVCAR-5 ovarian 13% | IGROV1 ovarian 14.5% | NCI/ADR-RES ovarian 17.2%

O=[N+]([O-])c1ccc(Oc2ccccc2Cl)c([N+](=O)[O-])c1
inactive: RPMI-8226 leukemia 78.4% | OVCAR-8 ovarian 93.2% | OVCAR-5 ovarian 116% | OVCAR-4 ovarian 56.4% | SK-OV-3 ovarian 99.8% | IGROV1 ovarian 104% | OVCAR-3 ovarian 94.1% | HS 578T breast 77.7% | NCI/ADR-RES ovarian 72.7%
active: SR leukemia 1.58%

Cn1c(-c2ccccc2)c(/C=C/C2=[N+](C)c3ccccc3C2(C)C)c2ccccc21
inactive: OVCAR-5 ovarian 33.9% | OVCAR-4 ovarian 12.2% | IGROV1 ovarian 33.9% | HS 578T breast 11% | NCI/ADR-RES ovarian 86.8%
active: SR leukemia 9.26% | RPMI-8226 leukemia -1.71% | OVCAR-8 ovarian 2.16% | SK-OV-3 ovarian -9.3% | OVCAR-3 ovarian 6.26%

CCCCCC[C@@H](O)C/C=C\CCCCCCCC(=O)OCCOC
inactive: SR leukemia 122% | RPMI-8226 leukemia 102% | OVCAR-8 ovarian 101% | OVCAR-5 ovarian 103% | OVCAR-4 ovarian 98.4% | SK-OV-3 ovarian 114% | IGROV1 ovarian 114% | OVCAR-3 ovarian 112% | HS 578T breast 101% | NCI/ADR-RES ovarian 104%

CCCOS(=O)(=O)c1ccccc1
inactive: SR leukemia 108% | RPMI-8226 leukemia 71.2% | OVCAR-8 ovarian 104% | OVCAR-5 ovarian 93% | OVCAR-4 ovarian 123% | SK-OV-3 ovarian 91.9% | IGROV1 ovarian 104% | OVCAR-3 ovarian 107% | HS 578T breast 126% | NCI/ADR-RES ovarian 110%

CCN(CC)CCNc1ccc([N+](=O)[O-])c2sc3ccccc3c(=O)c12
inactive: SR leukemia 11.1% | RPMI-8226 leukemia 22.2% | OVCAR-8 ovarian 19.1% | OVCAR-5 ovarian 45% | OVCAR-4 ovarian 12% | SK-OV-3 ovarian 32.6% | OVCAR-3 ovarian 36.7% | HS 578T breast 20.4% | NCI/ADR-RES ovarian 32.8%
active: IGROV1 ovarian -10.9%

CCCCCCC1N=C(N)N=C(N)N1c1cccc(Cl)c1 (stereo not given)
inactive: SR leukemia 31.5% | RPMI-8226 leukemia 14% | OVCAR-8 ovarian 35.7% | OVCAR-5 ovarian 58.9% | OVCAR-4 ovarian 43.9% | SK-OV-3 ovarian 45.1% | IGROV1 ovarian 58% | OVCAR-3 ovarian 41.5% | HS 578T breast 55.2% | NCI/ADR-RES ovarian 111%

CC(C)(C)CC(C)(C)c1ccc(OCCOCCSC(=N)N)cc1
active: SR leukemia -24.4% | RPMI-8226 leukemia -43.6%
inactive: OVCAR-8 ovarian 58.5% | OVCAR-5 ovarian 73.6% | OVCAR-4 ovarian 33% | SK-OV-3 ovarian 55.9% | IGROV1 ovarian 54.9% | OVCAR-3 ovarian 25.3% | HS 578T breast 33.9% | NCI/ADR-RES ovarian 45.5%

CSc1nc(C)c(C(=O)CCN2CCN(c3ccccn3)CC2)s1
inactive: SR leukemia 94.3% | RPMI-8226 leukemia 80.1% | OVCAR-8 ovarian 98.4% | OVCAR-5 ovarian 104% | OVCAR-4 ovarian 97.5% | SK-OV-3 ovarian 102% | IGROV1 ovarian 119% | OVCAR-3 ovarian 104% | HS 578T breast 102% | NCI/ADR-RES ovarian 110%

O=[N+]([O-])c1cc(-c2ccccc2)c(O)c([N+](=O)[O-])c1
inactive: SR leukemia 80.4% | RPMI-8226 leukemia 38.9% | OVCAR-8 ovarian 91.7% | OVCAR-5 ovarian 94.6% | OVCAR-4 ovarian 62.6% | SK-OV-3 ovarian 83% | IGROV1 ovarian 106% | OVCAR-3 ovarian 69.7% | HS 578T breast 84.4% | NCI/ADR-RES ovarian 94.7%

NC(=S)Nc1ccc2c(c1)Cc1ccccc1-2
inactive: SR leukemia 84.9% | RPMI-8226 leukemia 62.1% | OVCAR-8 ovarian 84.5% | OVCAR-5 ovarian 101% | OVCAR-4 ovarian 83.4% | SK-OV-3 ovarian 98.1% | IGROV1 ovarian 88.3% | OVCAR-3 ovarian 98.3% | HS 578T breast 88.2% | NCI/ADR-RES ovarian 88.2%

CCCCC(CCc1ccc([N+](=O)[O-])cc1)(C(C)=O)C(=O)OCC (stereo not given)
inactive: SR leukemia 63.5% | RPMI-8226 leukemia 96.2% | OVCAR-8 ovarian 104% | OVCAR-5 ovarian 105% | OVCAR-4 ovarian 89.5% | SK-OV-3 ovarian 112% | IGROV1 ovarian 101% | OVCAR-3 ovarian 96.4% | HS 578T breast 92% | NCI/ADR-RES ovarian 104%
